Measurements published in PubChem BioAssay (NCI).
The panel holds about 83,000 compounds, 20% with a hit somewhere; the sample as a whole holds those more often.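 In brief: 96-well plates, 48 h treatment, single concentration, percent growth endpoint.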 A number with no mark means an inactive call. The source made the active and inactive calls. The calls were made as follows: active = growth percent below 10; inactive = the rest.

Key:
Assay in all cases: NCI-60 one-dose screen, 48 h (100 = growth as untreated, 0 = no growth, -100 = all killed)
Details in all cases: 10 µM
HCT-15 colon = system: HCT-15 colon
HT29 colon = system: HT29 colon
SNB-75 CNS = system: SNB-75 CNS
SNB-19 CNS = system: SNB-19 CNS
U251 CNS = system: U251 CNS
PC-3 prostate = system: PC-3 prostate
SK-MEL-5 melanoma = system: SK-MEL-5 melanoma
UACC-62 melanoma = system: UACC-62 melanoma
LOX IMVI melanoma = system: LOX IMVI melanoma
SK-MEL-28 melanoma = system: SK-MEL-28 melanoma
SK-MEL-2 melanoma = system: SK-MEL-2 melanoma
EKVX NSCLC = system: EKVX NSCLC
SN12C renal = system: SN12C renal
UO-31 renal = system: UO-31 renal
TK-10 renal = system: TK-10 renal
ACHN renal = system: ACHN renal
CAKI-1 renal = system: CAKI-1 renal
A498 renal = system: A498 renal
CCRF-CEM leukemia = system: CCRF-CEM leukemia
MOLT-4 leukemia = system: MOLT-4 leukemia

Structure (SMILES)	growth (HCT-15 colon)	growth (HT29 colon)	growth (SNB-75 CNS)	growth (SNB-19 CNS)	growth (U251 CNS)	growth (PC-3 prostate)	growth (SK-MEL-5 melanoma)	growth (UACC-62 melanoma)	growth (LOX IMVI melanoma)	growth (SK-MEL-28 melanoma)	growth (SK-MEL-2 melanoma)	growth (EKVX NSCLC)	growth (SN12C renal)	growth (UO-31 renal)	growth (TK-10 renal)	growth (ACHN renal)	growth (CAKI-1 renal)	growth (A498 renal)	growth (CCRF-CEM leukemia)	growth (MOLT-4 leukemia)
CCOc1ccc(Nc2nc3ccccc3nc2Nc2ccc(OCC)cc2)cc1	26.8%	27.9%	90.9%	39.7%	32.3%	19.8%	81.6%	73.3%	83.8%	99%	89%	46.6%	54.7%	54.9%	72%	52.9%	51.4%	69.1%	23.7%	9.99% (active)
CC(=O)Nc1ccc(-c2cn(-c3cccc(C(=O)Nc4cc(CN5CCOCC5)cc(C(F)(F)F)c4)c3)nn2)cn1	-86.2% (active)	-11.4% (active)	-78% (active)	-88.5% (active)	-71.9% (active)	-69.7% (active)	-100% (active)	-98.1% (active)	-98.6% (active)	-99.2% (active)	-84.6% (active)	-88.1% (active)	-93.2% (active)	-93.5% (active)	-99.3% (active)	-100% (active)	-91.9% (active)	-95.5% (active)	-5.47% (active)	-22.2% (active)
CN1CCN(c2ccc(C(=O)/C=C/c3cc(C(F)(F)F)ccc3Cl)cc2)CC1	-86.4% (active)	0.637% (active)	42.9%	-99.2% (active)	-74.5% (active)	-40.3% (active)	-90.6% (active)	-79.9% (active)	-100% (active)	-97.6% (active)	65.3%	-91.9% (active)	-90.1% (active)	-99.2% (active)	-94.4% (active)	-96.8% (active)	-95.2% (active)	-49.7% (active)	2.2% (active)	2.26% (active)
COc1ccsc1/C=N/NC(=O)c1[nH]c2ccc(Br)cc2c1-c1ccccc1	1.32% (active)	-12.2% (active)	20.1%	21.8%	6.55% (active)	5.35% (active)	-47.3% (active)	9.1% (active)	-18% (active)	30.8%	20.7%	15.2%	-3.76% (active)	11.4%	16.1%	-0.91% (active)	3.46% (active)	20.3%	-12.5% (active)	-11.4% (active)
Cc1nc(Nc2nc(C)c3ccc(OCCN4CCOCC4)cc3n2)[nH]c(=O)c1C	-48.7% (active)	-56.9% (active)	25.9%	-2.34% (active)	8.71% (active)	11.5%	-97.1% (active)	-84.6% (active)	-51.7% (active)	-21.3% (active)	-90.3% (active)	-3.4% (active)	-10.4% (active)	-63.8% (active)	17.6%	-50.2% (active)	-38.4% (active)	-79% (active)	-7.55% (active)	1.13% (active)
COc1csc(/C=N/NC(=O)c2[nH]c3ccc(Br)cc3c2-c2ccccc2)c1	0.545% (active)	-30.8% (active)	4.17% (active)	29.1%	9.71% (active)	14.9%	-37.2% (active)	20.3%	12.6%	35.3%	10.3%	49.2%	5.51% (active)	36.7%	32.8%	19.1%	9.49% (active)	57.8%	-2.42% (active)	1.69% (active)
O=C(N/N=C/c1ccc(-c2cccc([N+](=O)[O-])c2)o1)c1[nH]c2ccc(Br)cc2c1-c1ccccc1	0.278% (active)	-44.9% (active)	83.1%	32.9%	9.05% (active)	18.8%	-20.7% (active)	33%	7.19% (active)	57.7%	22.8%	54.4%	3.81% (active)	38.9%	40.4%	22.9%	21.4%	77.9%	-2.99% (active)	4.53% (active)
CN1CCCN(Cc2ccc(C(=O)Nc3cccc(Nc4ccc5c(O)cccc5n4)c3)cc2C(F)(F)F)CC1	-55.6% (active)	-55.2% (active)	13.9%	-81.2% (active)	-65.7% (active)	2.18% (active)	-100% (active)	-94.8% (active)	-95.5% (active)	-100% (active)	-76.5% (active)	-87% (active)	-86.1% (active)	-56.1% (active)	-65.3% (active)	-74.7% (active)	-85.3% (active)	61.8%	8.39% (active)	9.64% (active)
Cc1ccc(/C(CSc2nnc(-c3c[nH]c4ccccc34)n2-c2ccccc2)=N/O)cc1	-62.4% (active)	6.35% (active)	-44.2% (active)	-18.5% (active)	10.4%	-46.5% (active)	34.1%	-52.6% (active)	-88.2% (active)	62.5%	62.7%	28.3%	-36.7% (active)	6.45% (active)	-65.1% (active)	-61.7% (active)	-27.4% (active)	91.9%	-35% (active)	-27.8% (active)
O=C(NO)c1ccc(CN2CCN(c3nc(-c4ccccc4)c4ccccc4n3)CC2)cc1	22.5%	30.4%	81.7%	22.8%	15.2%	30.8%	-95.9% (active)	-23.9% (active)	-60.6% (active)	24.1%	67.4%	16%	15.9%	-11.6% (active)	19.7%	4.08% (active)	6.42% (active)	61.4%	12%	22.9%
O=C(Nc1ccc(Cl)c([N+](=O)[O-])c1)Nc1ccc(Cl)c([N+](=O)[O-])c1	7.01% (active)	13.1%	61.2%	10.8%	10.6%	10.4%	-26.7% (active)	3.62% (active)	-8.77% (active)	8.08% (active)	30.7%	17.8%	1.65% (active)	-2.65% (active)	48.3%	4.21% (active)	8.32% (active)	20.1%	14.2%	21.7%
O=C(CNc1nc(-c2ccccc2)cs1)Nc1ccc(Cl)cc1	-85.4% (active)	-51% (active)	-44.9% (active)	-100% (active)	-87.3% (active)	-40% (active)	-96.9% (active)	-92.4% (active)	-90.5% (active)	-96.2% (active)	-84.1% (active)	-95.3% (active)	-97.2% (active)	-99.8% (active)	-93.9% (active)	-100% (active)	-82.4% (active)	-93.4% (active)	12.3%	-26.5% (active)
CC(=O)Nc1ccc(-c2cn(-c3cccc(C(=O)Nc4cccc(OC(F)(F)F)c4)c3)nn2)cn1	87.3%	96.9%	118%	113%	73.6%	85.3%	97%	73.5%	88.6%	92.8%	95.4%	105%	114%	131%	111%	101%	94.5%	178%	98.1%	109%
Cc1ccn2c(C(=O)c3ccccc3)cc(-c3cc(-c4ccc(N(C)C)cc4)c(C#N)c(N)n3)c2c1	73.1%	63.1%	78.4%	60.9%	31.9%	78.1%	58.1%	64.6%	21.8%	74.3%	80.9%	88.6%	61.9%	65.4%	85.7%	31.2%	52.7%	111%	96.5%	82.9%
Nc1nc(-c2ccccc2)cs1	23.7%	78.6%	59.2%	77%	28.3%	25.1%	59.1%	53.4%	22%	87.9%	61.6%	32%	68.2%	29%	83.5%	59.5%	69.9%	94.7%	43.3%	35.1%
